Screening results as filed in PubChem BioAssay.
TbPYK inhibitor – T. brucei pyruvate kinase inhibition | Q57TT1 | TbPYK enzyme, Kinase-Glo Plus ATP luminescence, 45 min | Potency, µM (series often up to 76.8 µM), actives largely listed as inhibitors | actives 0.12% (n = 410,000) | AID 624173; also: nearly all actives have a fitted effect of over 50% in size
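Luminescence from Kinase-Glo Plus, added after a 45-minute room-temperature reaction, served as the end-point read-out. The enzyme and substrate were preincubated with compound before ADP (130 uM final) initiated turnover. Concentration-effect curves came from normalized qHTS data.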
AMA1-RON2 inh – inhibitors of Plasmodium falciparum AMA1-RON2 interaction. AlphaScreen AMA1-biotinylated RON2 peptide binding. Potency, µM (doses to about 58.2 µM), most hits filed as inhibitors. actives 0.2% (n = 360,000). AID 720542; also: nearly all actives have a fitted effect of over 45% in size
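AMA1 (3D7) with his tag at 25 nM final met compounds first, then biotinylated RON2 peptide at 25 nM; detection used donor plus acceptor beads, 10 µg/mL apiece, read by AlphaScreen after 30 min at room temperature.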
RE007 growth inh – less growth of the S. pombe RE007 Vpr strain; S. pombe RE007 Vpr strain, BacTiter-Glo ATP luminescence, 24 h; Potency, µM (top dose mostly 92.2 µM), usual class: inhibitors; actives 0.21% (n = 360,000); AID 651644; active = well fitted falling curve with a large enough effect; inconclusive = small, poorly fitted or top-dose-only effect; inactive = no such curve, though single readings can be large or run the other way; also: nearly all actives have a fitted effect of over 50% in size
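Fission yeast strain RE007, carrying one chromosomally integrated HIV-1 vpr copy, was seeded at OD 0.01 in PMG+AL medium with 23 nL pinned compound. After 24 h at 30 °C and 99% humidity, viability was read by BacTiter-Glo luminescence.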
LmPK inh – LmPK (Leishmania mexicana) enzyme inhibition. actives 0.37% (n = 290,000). Potency, µM (doses to about 57.5 µM), actives largely listed as inhibitors. Q27686. purified LmPK, Kinase-Glo ATP luminescence, 1 h
Target sequence (Q27686 whole entry, looked up): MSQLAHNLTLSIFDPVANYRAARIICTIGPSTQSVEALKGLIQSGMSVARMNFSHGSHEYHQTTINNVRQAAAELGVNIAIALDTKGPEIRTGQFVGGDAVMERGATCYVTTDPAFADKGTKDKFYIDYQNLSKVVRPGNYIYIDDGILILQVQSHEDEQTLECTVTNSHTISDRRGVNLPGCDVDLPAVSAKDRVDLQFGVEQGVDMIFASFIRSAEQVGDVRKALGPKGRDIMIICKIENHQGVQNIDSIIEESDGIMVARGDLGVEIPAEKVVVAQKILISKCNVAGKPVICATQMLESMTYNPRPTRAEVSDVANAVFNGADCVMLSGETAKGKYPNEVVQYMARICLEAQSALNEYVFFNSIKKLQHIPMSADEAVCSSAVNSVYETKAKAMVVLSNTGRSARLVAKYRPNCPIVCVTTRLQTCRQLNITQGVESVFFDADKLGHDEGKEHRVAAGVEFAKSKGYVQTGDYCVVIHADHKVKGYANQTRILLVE
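Purified LmPK (0.1 nM) converted ADP (0.1 mM) to ATP with PEP (0.5 mM) in imidazole buffer pH 7.2 with KCl and MgCl2, 1 h at room temperature. ATP was read by Kinase-Glo luminescence; data normalized to uninhibited and no-enzyme controls.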
Vaccinia mCherry – inhibitors of vaccinia virus infection (mCherry reporter signal) | Vaccinia virus mCherry reporter infection, fluorescence | Potency, µM (titrated, usually from 36.5 µM), actives largely listed as inhibitors | actives 0.63% (n = 310,000); calls by dose curve; tested in A549 cells; also: nearly all actives have a fitted effect of over 35% in size
VACV Venus inh – vaccinia inhibition (Venus reporter); Vaccinia virus Venus reporter expression, fluorescence; Potency, µM (doses to about 36.5 µM), actives largely listed as inhibitors; actives 0.46% (n = 330,000); AID 720580; calls by dose curve; tested in A549 cells; also: nearly all actives have a fitted effect of over 30% in size
A number is an active result; - = inactive; ? = inconclusive; . = not tested or not shown; [ ] = dose if it differs, or a comment. In the library only some 1.3% were active in any assay of this set; here they are far more common. Unless noted, calls follow the shape of the dose curve; as a rule, active = well fitted curve in the direction sought with a large enough effect; inconclusive = small, poorly fitted or top-dose-only effect, or another doubt; inactive = no such curve, though single readings can be large; an effect the other way counts as inactive or inconclusive.

SMILES	TbPYK inhibitor	AMA1-RON2 inh	RE007 growth inh	LmPK inh	Vaccinia mCherry	VACV Venus inh
Cc1ccccc1N1C(=O)c2cc(N)ccc2N/C1=C\F	-	.	.	.	.	.
Cn1nccc1C(=O)NCC1CCC2(CCN(Cc3ccc(-c4ccc(Cl)cc4)o3)CC2)O1 (centres undefined)	.	.	.	.	-	-
CCOc1ccccc1-c1c2cc(O)c(=O)cc-2oc2cc(O)c(O)cc12	?	?	?	-	-	.
O=C(N/N=C/c1cc(Br)ccc1OC(=O)c1ccc(Br)cc1)c1ccncc1	-	-	-	-	4.47µM	?
FC(F)Sc1ccc(NC(=S)NC2CCCC2)cc1	-	-	-	-	-	-
O=C(NCCOc1ccccc1)c1ccccc1Cl	-	-	-	-	-	-
O=C(c1ccco1)N(Cc1cc2cc3c(cc2nc1N1CCOCC1)CCC3)CC1CCCO1 (centres undefined)	.	.	.	.	-	-
O=C(/C=C/c1ccc2c(c1)OCCO2)c1ccccc1	-	-	?	13µM	.	.
Cc1ncc2c(c1CNC(=O)c1ccccc1F)CCN(C(=O)c1ccc3c(c1)OCCO3)C2	.	.	.	.	-	-
O=C(N/N=C/c1ccccn1)c1cc(-c2ccc(Cl)s2)[nH]n1	-	-	-	-	13µM	-
CC(=O)/C(C#N)=C1\NC(=O)C(Cc2ccc(C)c(C)c2)S1 (centres undefined)	-	-	-	-	15.8µM	-
COc1cc(CN2C(=O)CC[C@@H]3CN(Cc4ccccn4)CC[C@@H]32)cc(OC)c1OC	.	.	.	.	-	-
NC(=S)N/N=C/c1ccc(-n2nncc2-c2ccc(Cl)cc2)cc1	-	-	-	-	0.794µM	1.12µM
O=c1cc(-c2ccccc2)cc(-c2ccccc2)n1O	-	-	-	.	14µM	?
COc1cc(OC)c(/C=N/NC(N)=S)cc1Br	-	-	-	-	1µM	1.26µM
CCCCc1c(-c2ccccc2)ncn1CCc1ccccc1OC	-	-	-	.	?	?
COc1cc2c(NC3CCN(C)CC3)nc(N3CCCN(C)CC3)nc2cc1OCCCCCN	.	.	.	.	-	?
COc1cccc(-c2sc3ccccc3c2-c2ccc(OCCN3CCCC3)cc2)c1	-	?	-	.	?	13µM
CCCCC/C=C\C/C=C\C/C=C\C=C\[C@@H](O)CCCC(=O)O	.	.	.	.	-[0.293 µM]	-[0.293 µM]
O=C(C[C@H]1C[C@H](C(=O)N2CCOCC2)[C@@]2(CCC3CCCC3)c3[nH]c4cc(-c5ccco5)ccc4c3CCN2C1=O)NCC12CC3CC(CC(C3)C1)C2	-	?	-	.	?	?
COc1ccc(NC2CCN(C3CC(=O)N(c4ccc(F)c(Cl)c4)C3=O)CC2)cc1 (centres undefined)	-	-	6.31µM	-	.	-
CCn1nc(C)c(CN2CCc3c([nH]c4ccccc34)C2c2ccc(F)c(OC)c2)c1C (centres undefined)	-	40µM	-	-	-	-
COc1cccc(N2CCN(C3C(=O)c4ccccc4N3C(C)=O)CC2)c1 (centres undefined)	-[15.4 µM]	.	.	.	-	-
COc1ccc(O)c(/C=N/NC(=O)CCC(=O)Nc2ccc(C)cc2)c1	-	-	-	-	.	.
COc1ccc(C(=O)N/N=C/c2ccccc2OC(=O)c2ccccc2)cc1	-	-	-	-	2µM	?
SMILES	TbPYK inhibitor	AMA1-RON2 inh	RE007 growth inh	LmPK inh	Vaccinia mCherry	VACV Venus inh
Cc1[nH]n(-c2ccc([N+](=O)[O-])cc2)c(=O)c1C=NCCN1CCN(C(=O)C(C)C)CC1	-	-	?	14.1µM	-	-
Cc1nn(C)c(C)c1S(=O)(=O)N(CC(=O)NCCc1ccccc1)c1ccc(C(C)C)cc1	-	.	.	.	-	-
CC(C)(C)c1ccc(C2CC2C(=O)N/N=C\c2ccc[nH]2)cc1 (centres undefined)	-	-	-	-	?	4µM
CC(C)(C)NC(=O)CCN(/N=C/c1ccc([N+](=O)[O-])o1)C1=NS(=O)(=O)c2ccccc21	-	-[11.6 µM]	-	-	?	10µM
CCOC(=O)C(C)Oc1cccc2c(=O)n(CC(=O)NCc3ccc4c(c3)OCO4)ccc12 (centres undefined)	-	-	-	-	100µM	?
COc1cc2c(NC3CCN(C)CC3)nc(N3CCCCC3)nc2cc1OCCOCCN1CCCC1	.	.	.	.	?	10µM
COc1ccc(/C=C/C(=O)c2ccc([N+](=O)[O-])o2)cc1OC	-	-	-	.	?	?
CCc1cccc(CC)c1NC(=S)NCCc1ccc(O)c(O)c1	-	-	-	-	.	.
S=C(NCCCN(Cc1ccc(Cl)cc1)c1ccc(Br)cn1)NCc1ccc2nc[nH]c2c1	.	.	.	.	-	-
CCc1nc2cc(C(=O)N3CCC[C@H]3C(=O)OC)cc(NC(=O)c3ccccc3OC)c2n1C	.	.	.	.	-	-
Cc1ncc2c(c1CNS(=O)(=O)N(C)C)CCN(C(=O)/C=C/c1ccccc1Cl)C2	.	.	.	.	-	-
CC(C)N1[N]C(=C2C=c3cc(O)ccc3=N2)c2c(N)ncnc21	-	.	.	.	.	.
N/C(=N\OC(=O)c1ccc2c(c1)OCO2)c1ccncc1	-	-	-	25µM	.	.
S=c1[nH]nc(-c2cc(-c3ccsc3)n[nH]2)n1-c1cccc2ccccc12	?	-	-	-	?	?
CN(C(=O)COc1ccccc1C(=O)NCCOc1ccccc1)c1ccccc1	-	-	-	-	?	11µM
